This note sets out measurements from PubChem BioAssay AID493240 (Broad Institute, 2011).

About 270 (21%) of roughly 1,300 compounds were called active. No rule for the calls is given here. Only a sample is shown. Results with a measured potency or affinity are listed apart.

A short description of this test: cytotoxicity in parental SK-MEL-5 melanoma cells – cell-based, CellTiter-Glo, cherry-picked, set 3, orthogonal assay for MITF inhibitor project, dose response (AID 493240). To be noted: SK-MEL-5 viability, ATP luminescence (CellTiter-Glo), 24 h; series mostly up to 35 µM; activity change, negative = viability loss: at the top concentration. (In general: In ATP-based viability assays light output follows the ATP content of the culture.)
`C=CCN1C(=O)S/C(=C\c2ccc(N3CCOCC3)cc2C)C1=O`: the “activity change, negative = viability loss” value is -0.909% (inactive). In the case of `Cc1ccc(C)c(C(=O)Cn2ncc(Cl)c(Cl)c2=O)c1`, the “activity change, negative = viability loss” value is -43.1% (inactive). For `Cc1ccc(SCCC(=O)N2CCC(C)CC2)cc1` the value was 1.23% (inactive); for `CS(=O)(=O)N1CCN(c2nc3ccc(Cl)cc3s2)CC1`, 9.11% (inactive). Regarding `O=C(Nc1ccc(F)cc1F)c1cc2ccccc2oc1=O`, the “activity change, negative = viability loss” value was -5.22% (inactive). For `COc1ccc(CCC(=O)N2CCc3ccccc32)cc1` the value was 6.07% (inactive); for `CCOc1ccc(N(CC(=O)Nc2ccc(OC)cc2)S(C)(=O)=O)cc1`, -3.78% (inactive). On to `COc1ccc(C(=O)Nc2ccc3c(c2)OCCO3)cc1Br`, for which the “activity change, negative = viability loss” value was -12.3% (inactive). For `Cn1c(/C=C/c2ccc(Cl)cc2)nc2ccccc2c1=O` the value was 4.85% (inactive); for `COc1cccc(-c2csc3ncnc(Sc4nnnn4C)c23)c1`, -9.59% (inactive). For `Cn1c(/C(C#N)=C/c2ccc(-c3ccc(S(N)(=O)=O)cc3)o2)nc2ccccc21` the value was 7.65% (inactive). For `CC1CCCCC1NC(=O)/C(C#N)=C/c1ccccc1F` (configuration not stated) the value was -20.1% (inactive).

Turning to `O=C1c2cc([N+](=O)[O-])cc3cc([N+](=O)[O-])cc(c23)C(=O)N1c1ccccn1`, the “activity change, negative = viability loss” value is -23.9% (inactive).

As to `N#C/C(=C\c1cccs1)C(=O)NCC1CCCO1` (configuration not stated), the “activity change, negative = viability loss” value was -8.83% (inactive). For `N/C(=N\OC(=O)c1ccc([N+](=O)[O-])cc1)c1ccc(Br)cc1` the value was -4.62% (inactive). For the compound `CC(C)N=c1c([N+](=O)[O-])nn(C)n1O`, the “activity change, negative = viability loss” value was 2.47% (inactive). For `CCN1CCc2c(sc(NC(=O)c3ccc(S(=O)(=O)N4CCCC4)cc3)c2C(=O)NC)C1` the value was -13.9% (inactive); for `COc1cccc(NC(=O)c2cc3ccccc3cc2OC)c1`, -17.6% (inactive).

On to `O=C(N/N=C/C(Cl)=C\c1ccccc1)c1cccs1`, for which the “activity change, negative = viability loss” value is -2.35% (inactive). For `CCOc1ccc(-c2ccc(SC)nn2)cc1` the value was -49.8% (inactive). For `O=C(Nc1ccc(Cl)cc1)OCc1ccccn1` the value was -16.8% (inactive); for `CC1CCN(c2nc3ccc(C(=O)O)cc3s2)CC1`, 4.93% (inactive). For `O=C(O)c1ccc(Nc2nc3c(s2)CCCC3)cc1` the value was -4.85% (inactive); for `Cc1c(C=O)c2cc(OCc3ccccc3)ccc2n1C`, -0.185% (inactive). As for `Cn1c(=O)c([N+](=O)[O-])c(-n2ccnc2)c2ccccc21`, the “activity change, negative = viability loss” value was -31% (inactive). `NCCCNc1nc(N)c([N+](=O)[O-])c(NC2CCCCC2)n1`: the “activity change, negative = viability loss” value is 8.57% (inactive).

As for `O=C(NC(=S)Nc1ccccn1)c1cccc([N+](=O)[O-])c1`, the “activity change, negative = viability loss” value is -6.69% (inactive). `N/C(=N\OC(=O)c1ccccc1Cl)c1cccc([N+](=O)[O-])c1`: the “activity change, negative = viability loss” value is -1.4% (inactive).

Take `Cc1ccc2c(COC(=O)c3n[nH]c4ccccc34)cc(=O)oc2c1`: the “activity change, negative = viability loss” value is -13.2% (inactive). For `CC(C)(C)c1ccc(-c2noc(CCC(=O)NCc3ccco3)n2)cc1` the value was 14.1% (inactive); for `Cc1cc(-n2c(SCC(=O)NCCC3=CCCCC3)nc3n[nH]c(C)c3c2=N)ccc1Cl`, -34.7% (inactive).

For `CC(/C=N/NC(=O)c1cc(-c2ccncc2)nc2ccccc12)=C\c1ccco1`, the “activity change, negative = viability loss” value is -11.5% (inactive).
